Source: PubChem BioAssay (National Center for Advancing Translational Sciences (NCATS))
Sampled rows, rich in hits. Any-hit rate of the full collection: about 0.64%.
RECQ1 helicase: blocks DNA unwinding by human RECQ1; P46063; RECQ1 DNA unwinding, red fluorescence kinetic read; Potency, µM (highest dose often 57.3 µM), usual class: inhibitors; 0.54% of 240,000 active; AID 2549; note: nearly all actives have a fitted effect of over 30% in size
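RECQ1T1 50 nM; forked duplex (20 bp + 30-nt ss tails) 200 nM, ATP 2 mM final; pH 8.0, 2 mM MgCl2, 2.5 ug/ml poly(dI-dC); 15 min compound preincubation; discontinuous kinetic read over 2 h at RT.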
BLM helicase inh: Bloom syndrome helicase (human) inhibition | P54132 | recombinant BLM DNA unwinding, fluorescence dequenching | Potency, µM (highest dose often 56.1 µM), usual class: inhibitors | 0.2% of 350,000 active | AID 2528; note: nearly all actives have a fitted effect of over 35% in size
TexasRed fluor: Texas Red fluorescence interference in TRb-SRC2 counter-screen; TRb/SRC2 Texas Red total fluorescence interference; Potency, µM (titrated, usually from 106 µM); 0.29% of 280,000 active; AID 1479; active = well fitted curve in either direction with a large enough effect; inconclusive = small, poorly fitted or top-dose-only effect
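Flags fluorescent or light-absorbing compounds by total fluorescence, S + 2P, at 555 nm excitation and 632 nm emission. Mixture: 20 nM Texas Red SRC2 peptide, 0.6 uM human TRb LBD, 1 uM T3, 5% DMSO; compound exposure 5 h at ambient temperature.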
TRb-SRC2 inh: TRbeta-SRC2 interaction inhibition; TRbeta-SRC2 peptide binding, fluorescence polarization; receptor liganded with 1 µM T3; Potency, µM (doses to about 106 µM), usual class: inhibitors; 0.065% of 280,000 active; AID 1469; note: nearly all actives have a fitted effect of over 50% in size
Target sequence (P10828 whole entry, looked up): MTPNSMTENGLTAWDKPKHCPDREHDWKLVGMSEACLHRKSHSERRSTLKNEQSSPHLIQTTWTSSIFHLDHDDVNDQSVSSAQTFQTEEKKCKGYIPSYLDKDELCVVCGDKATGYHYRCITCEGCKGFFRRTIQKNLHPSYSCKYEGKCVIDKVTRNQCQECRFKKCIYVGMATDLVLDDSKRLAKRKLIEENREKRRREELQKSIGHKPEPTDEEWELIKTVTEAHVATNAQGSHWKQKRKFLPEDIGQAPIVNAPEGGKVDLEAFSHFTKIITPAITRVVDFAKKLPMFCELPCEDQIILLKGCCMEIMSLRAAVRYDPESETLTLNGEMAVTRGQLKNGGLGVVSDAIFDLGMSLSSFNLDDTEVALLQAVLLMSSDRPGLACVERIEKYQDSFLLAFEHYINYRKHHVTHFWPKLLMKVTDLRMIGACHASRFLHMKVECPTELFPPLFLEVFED
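Human TRb ligand-binding domain (0.6 uM) is mixed with 20 nM Texas Red SRC2 peptide and 1 uM T3; after compound addition and 5 hr at ambient temperature, polarization is measured and normalized to unbound and bound controls.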
A number is an active result; – = inactive; ? = inconclusive; · = no result given; ! = repeats disagree; [ ] = remark or other dose. Unless noted, calls come from the whole dose curve; as a rule, active = well fitted curve in the direction sought with a large enough effect; inconclusive = small, poorly fitted or top-dose-only effect, or another doubt; inactive = no such curve, though single readings can be large; an effect the other way counts as inactive or inconclusive.

SMILES | RECQ1 helicase | BLM helicase inh | TexasRed fluor | TRb-SRC2 inh
Cc1ccc2nc(-c3ccc(NC(=O)COc4c(C)ccc(C)c4C)cc3)sc2c1 | · | – | – | –
CC(=O)c1[nH]c(C)c(C(=O)NCc2ccc(Cl)cc2)c1C | · | – | 1122µM[quencher] | –
Cc1cccc(Nc2nnc(-c3ccc(C)c(S(=O)(=O)NCC4CCCO4)c3)c3ccccc23)c1 (centres undefined) | · | – | – | –
O=C(NCC(c1cccnc1)N1CCc2ccccc2C1)C(=O)Nc1ccc(Cl)cc1 (centres undefined) | · | – | – | –
CC(=O)Nc1cc(OC(C)=O)c2nonc2c1OC(C)=O | 5µM | 1.6µM | – | 1.6µM
O=C(Oc1cccc(/C=N/Nc2nc(Nc3ccccc3)nc(N3CCOCC3)n2)c1)c1ccco1 | 22µM | – | – | –
O=C(O)/C=C/C(=O)Nc1ccc(OC(F)(F)F)cc1Br | – | – | – | 32µM
Cc1[nH]c2ccc(C(=O)O)cc2c1C | – | – | – | ?
O=c1[nH]n2c(=O)c3c([nH]c2c1N=Nc1cccc(Cl)c1)CCC3 | – | 16µM | – | –
O=S(=O)(Nc1cc2nc3ccccc3nc2n1Cc1ccccc1)c1ccc(Cl)cc1 | – | 5µM | – | –
CCCN1CCN(c2nnc(-n3cccc3C(=O)Nc3ccccc3C(F)(F)F)s2)CC1 | · | – | – | –
COc1ccc(NC(=O)Cn2c(=O)c3ccccc3n3nncc23)cc1Cl | · | – | – | –
CC(=O)N(/C=C1\SC(=S)N(c2ccccc2)C1=O)c1ccccc1 | 32µM | – | – | –
CCOc1cc(-c2nc3c(c(CC)nn3-c3ccccc3)c3cc(OC)c(OC)cc23)ccc1O | · | – | – | –
O=C(O)CCCCCCC(=O)O | · | · | – | –
CCN(CC)c1ccc2nc3c(=O)n(C)c(=O)n(C)c3nc2c1 | · | ? | 22µM[fluorescent] | –
CCn1c(CSc2nc3ccccc3[nH]2)nc2cc(C(=O)O)ccc21 | – | – | ? | ?
CN(C)c1ccc(N/C=C/C(=O)c2ccccc2)cc1 | – | – | 45µM[fluorescent] | 32µM
COC(=O)N/N=C/c1cc(N=Nc2ccccc2Cl)ccc1O | – | – | 40µM[quencher] | ?
O=C(CCN1CCN(c2ccccc2)CC1)N/N=C/c1ccc(O)c(O)c1O | – | 11µM | – | –
COc1ccc(C(=O)Oc2ccc3c(-c4ccc(OC)cc4)cc(=O)oc3c2)cc1 | – | – | – | –
CC(N=Cc1cccc(O)c1O)c1ccccc1 (centres undefined) | 22µM | – | – | –
COc1ccc(NC(=O)Cn2c(=O)c3cc(Cl)ccc3n3nncc23)cc1 | · | – | 0.35µM[quencher] | –
COc1cc(/C=N/Nc2nc(N3CCCCC3)nc(N3CCCCC3)n2)ccc1OC(=O)c1ccco1 | – | – | – | –
CC(C)[C@H](NC(=O)[C@@H](Cc1c[nH]c2ccccc12)NC(=O)[C@H](Cc1ccc(O)cc1)NC(=O)[C@@H](N)CC(=O)O)C(=O)N[C@H](Cc1c[nH]c2ccccc12)C(=O)N[C@H](Cc1c[nH]c2ccccc12)C(=O)N[C@@H](CCCCN)C(N)=O | 20µM | – | – | –
SMILES | RECQ1 helicase | BLM helicase inh | TexasRed fluor | TRb-SRC2 inh
C=C[Si](C)(C)O[Si](C)(C)C=C | · | · | – | –
Cc1cc2nc(-c3cccc(NC(=O)CSc4ccc(Cl)cc4)c3)oc2cc1C | · | – | – | –
CN(C)/C=C1\SC(=S)N(c2ccc(Br)cc2)C1=O | 32µM | – | 32µM[fluorescent] | ?
COc1ccc(CCNC(=O)CCN2C(=O)C(C)Oc3ccc(C)cc32)cc1OC (centres undefined) | – | – | – | –
NS(=O)(=O)c1cccc2c1c([N+](=O)[O-])cc1[nH]c(=O)c(=O)[nH]c12 | 1.4µM! | – | ? | –
COc1cccc(N=Nc2c(=O)[nH]n3c(=O)c4c([nH]c23)CCC4)c1 | – | – | – | –
Cc1ccccc1C(=O)Nc1ccc2c(C#N)c3nc4ccccc4nc3n2c1 | 32µM | ? | ? | –
CCn1c(=O)c(=O)[nH]c2cc(C(=O)NC3CCCc4ccccc43)ccc21 (centres undefined) | – | – | 40µM[fluorescent] | –
COc1ccccc1C(=O)Nc1c(C(=O)c2ccccc2)oc2ccccc12 | · | – | 0.056µM[quencher] | –
Cc1ccc(Nc2nc(N/N=C/c3c[nH]c4ccccc34)nc(N3CCOCC3)n2)cc1 | – | – | 631µM[quencher] | –
CCOC(=O)NC(=O)C(/C=N/c1sccc1C(=O)OC)=C(\C)O | 14µM | – | – | ?
Cc1cc(O)c(C=O)c(O)c1C(=O)O | – | – | – | –
COc1cccc(CNC(=O)C2CCN(S(=O)(=O)c3ccc4c(c3)CCCN4C(C)=O)CC2)c1 | · | – | – | –
O=C(COC(=O)C1CC2C=CC1C2)NCc1ccco1 (centres undefined) | 22µM | ? | – | –
Cc1ccc(C)c(NC(=O)c2nnn(Cc3ccc(F)cc3Cl)c2N)c1 | · | – | – | –
O=C(O)/C=C/C(=O)Nc1ccc(OC(F)(F)F)cc1 | – | – | – | –
Cc1ccc2oc3c(c(=O)c2c1)C(c1ccc(O)cc1)N(CCCN(C)C)C3=O (centres undefined) | · | – | 5.6e-05µM[quencher] | –
CCN(Cc1c(F)cccc1Cl)c1c([N+](=O)[O-])cc(C(F)(F)F)cc1[N+](=O)[O-] | · | · | – | –
Cc1ccc(CNC(=O)CCN2C(=O)C(C)Oc3ccc(C)cc32)cc1 (centres undefined) | · | – | 35µM[quencher] | –
CCC1(CC)C(=O)C2=C3C1[C@H](C(=O)OC)CC(C(=O)OC)C[C@H]3n1c(=O)n(-c3ccccc3)c(=O)n1[C@H]2C (some centres undefined) | – | – | 45µM[fluorescent] | ?
OCc1cccc(Oc2ccccc2)c1 | · | · | – | –
Cc1cc(C)nc(SCc2ccc(C(=O)N/N=C3\CCCC(=O)C3)cc2)n1 | 22µM | – | – | –
Cc1ccc2nc(-c3ccc(NC(=O)COc4ccc(Br)cc4Br)cc3)sc2c1 | · | – | 0.32µM[quencher] | –
COC(=O)c1ccc(N)cc1O | – | – | – | –
COC(=O)N/N=C/c1cc(N=Nc2ccccc2)ccc1O | – | – | – | –
SMILES | RECQ1 helicase | BLM helicase inh | TexasRed fluor | TRb-SRC2 inh
C=CCN1C(=O)/C(=C2/C(=O)N(CC(=O)O)c3ccccc32)S/C1=N/c1nccs1 | 16µM | – | – | –
O=C=NC1CCC(CC2CCC(N=C=O)CC2)CC1 (centres undefined) | · | · | – | –
COc1ccc(-c2ccc(NS(=O)(=O)c3ccc(F)c(C(F)(F)F)c3)cc2)nn1 | · | – | 224µM[quencher] | –
CN(C)/C=C1\SC(=S)N(c2ccc(F)cc2)C1=O | – | – | – | –
Nc1nc(N)c(-c2ccccc2)s1 | · | – | – | –
CC1CCN(C(=O)CSc2nc3ccccc3nc2Cc2ccccc2)CC1 | · | – | – | –
N#CC(C#N)=C1C=C2C=C(N3CCOCC3)CCC2CC1 (centres undefined) | – | – | – | –
CCN1C(=O)/C(=C\N(C(C)=O)c2ccccc2)OC1=S | – | – | – | –
CCC(=O)Nc1ccc2nc3c(=O)n(C)c(=O)n(C)c3nc2c1 | · | – | – | –
Cc1c(Cl)cccc1N1CC(C)(C)C1=O | 18µM | – | – | –
CCCSC1=NC2(CCN(C(=O)NC3CCCCC3)CC2)N=C1c1ccc(OC)cc1 | · | – | – | –
